Hits are enriched below; roughly 21% of the tested compounds scored in any of these assays.
Pf growth 96h – Primary qHTS for delayed death inhibitors of the malarial parasite plastid, 96 hour incubation | P. falciparum luciferase reporter growth, 96 h | Potency, µM (series often up to 28.7 µM), without a hit: top-dose activity change, negative = inhibition, hits mostly inhibitors | 320,000 tested, 6.9% active | AID 504834, 2011; active = well fitted inhibition curve with a large enough effect; inconclusive = small, poorly fitted or top-dose-only effect, or another doubt; inactive = no such curve, though single readings can be large or run the other way; note: potency is the fitted concentration of half-maximal effect; % is set by controls: 0 for no effect and ±100 for the full control effect
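Compounds incubated with erythrocytes infected by luciferase-expressing P. falciparum (2% hematocrit, 0.05% parasitemia final) for 96 hours, 37 C in 5% CO2. Growth inhibition scored as decreased luciferase luminescence.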
CHX counter – Cycloheximide Counterscreen for Small Molecule Inhibitors of Shiga Toxin; cell reporter, cycloheximide protein synthesis inhibition counterscreen; max response, %; 300,000 tested, 12% active; in the data active = max response mostly above about 13%, no sharp cut-off; inactive = mostly below about 14%; note: read at 38.3 µM for the half of the compounds with a filed dose; 0% is about no effect
Shiga toxin inh – A qHTS for Small Molecule Inhibitors of Shiga Toxin. inhibition, % at 38.7 µM. Vero cells, Shiga toxin protein synthesis inhibition reporter. 290,000 tested, 9.2% active; in the data active = inhibition mostly above about 28%, no sharp cut-off; inactive = mostly below about 43%; note: 0% is about no effect
Pf growth 48h – Primary qHTS for delayed death inhibitors of the malarial parasite plastid, 48 hour incubation; P. falciparum luciferase growth in erythrocytes, 48 h; Potency, µM (highest dose often 28.7 µM), for the others: at the highest dose activity change, negative = inhibition, actives largely listed as inhibitors; 310,000 tested, 5.9% active; active = well fitted inhibition curve with a large enough effect; inconclusive = small, poorly fitted or top-dose-only effect, or another doubt; inactive = no such curve, though single readings can be large or run the other way; note: potency is the fitted concentration of half-maximal effect; % is set by controls: 0 for no effect and ±100 for the full control effect
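Compounds are pin-transferred into medium, infected erythrocytes (2% hematocrit, 0.1% parasitemia final) are added, and plates sit one parasite generation at 37 C in 5% CO2. Detection reagent is then added and luminescence measured.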
NS1 function inh – qHTS Assay for Inhibitors of Influenza NS1 Protein Function; 270,000 tested, 0.4% active; Potency, µM (highest dose often 46.1 µM), for inactives: top-dose activity, positive = more growth; note: potency is the fitted concentration of half-maximal effect; actives are rising curves; nearly all actives have a fitted effect of over 50% in size
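Growth recovery, yeast-based: influenza A NS1 expressed in S. cerevisiae causes slow growth, and suppressors are detected by OD600. The parent strain without NS1 is used as positive control.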
SARS PLP yeast – qHTS of Yeast-based Assay for SARS-CoV PLP; 330,000 tested, 0.19% active; Potency, µM (titrated, usually from 32.9 µM), for inactives: top-dose activity, positive = growth rescue, actives largely listed as activators; S. cerevisiae expressing SARS-CoV PLpro, growth rescue; note: potency is the fitted concentration of half-maximal effect; 0% is about no effect; nearly all actives have a fitted effect of over 55% in size
An asterisk follows results filed as active; i = inactive; u = inconclusive; x = no result given. Unless noted, calls come from the whole dose curve.

SMILES | Pf growth 96h | CHX counter | Shiga toxin inh | Pf growth 48h | NS1 function inh | SARS PLP yeast
Cc1cnc(C(=O)OCC(=O)c2cccc3ccccc23)cn1 | -1% | x | x | 10% | x | -3%
CCOc1cc(C2NC(=O)CCC2[N+](=O)[O-])cc(Br)c1OC (configuration not stated) | 4% | -5 | -10 | 4% | 4% | 1%
FC(F)(F)c1ccnc(N2CCN(Cc3cnc(-c4ccccc4)[nH]3)CC2)c1 | -1% | 63* | 61* | -11% | -3% | -1%
CC(C)C(NS(=O)(=O)c1c(Cl)cccc1Cl)C(=O)OCC(=O)c1c[nH]c2ccccc12 (configuration not stated) | 4.7µM* | -2 | -5 | 4.1µM* | -30% | -14%
Cc1cc(SCc2cc(=O)[nH]c3ccccc23)nc2ccccc12 | u | -1 | -4 | 1.5µM* | -5% | 3%
CC(C)Cn1c(-c2ccncc2)n[nH]c1=S | 3.7µM* | -3 | -12 | 3% | 4% | -1%
COc1cc(CNCCN2CCOCC2)ccc1OCc1ccccc1Cl | 12µM* | 2 | -12 | u | -4% | -1%
C/C(=N\Nc1nc(C(C)(C)C)cs1)c1ccc(O)cc1 | u | 53* | 121* | u | 24% | 10%
CC(C)CNC(=O)C1CCN(S(=O)(=O)c2ccc3c(c2)OCCO3)CC1 | -25% | x | x | -26% | x | 3%
CC(C)(C)c1ccc(OCCCC(=O)Nc2cccc(S(=O)(=O)N3CCOCC3)c2)cc1 | u | x | x | u | x | 4%
O=C(NCc1cccnc1)c1ccc(-c2cc(Cl)ccc2Cl)o1 | 12µM* | 1 | -14 | u | -9% | -3%
Cc1cc(Br)cc(/C=N/NC(=O)c2ccc3c(c2)OCO3)c1O | 13µM* | 17* | 26* | 13µM* | 6% | 0%
CC(C)c1cc(C(=O)NNC(=S)NCc2ccco2)c(O)c(C(C)C)c1 | u | 3 | -6 | 13% | -1% | 12%
CN(C)C(=O)N1CCC(C(=O)N2CCCC(C(=O)c3cccc4ccccc34)C2)CC1 (configuration not stated) | u | 6 | 8 | u | -7% | -1%
C[C@]12CCC(O)CC1CCC1C2CC[C@]2(C)C(c3cc(C(F)(F)F)n[nH]3)CCC12 (some centres not stated) | 3% | -3 | -3 | -14% | 9% | -7%
COc1cccc(C(=O)NC(=S)Nc2ccccc2N2CCCCC2)c1 | u | 4 | 25 | 7.4µM* | u | u
O=C(COc1ccc(F)cc1F)N1CCCCCCC1 | 0% | 5 | 3 | 1% | 14% | 2%
O=C(O)c1ccc(N2CCCCC2)cc1O | 21% | 3 | 19 | 3% | 6% | 0%
O=C(c1cc(COc2cccc(C(F)(F)F)c2)on1)N1CCC(c2ccccc2)CC1 | u | 8 | 3 | 5% | 12% | -2%
c1ccc(CCNc2ccnc3cc4ccccc4cc23)cc1 | 49% | -12 | -26 | 0.52µM* | x | 0%
O=P1(c2ccccc2)C=Cn2c1cc1c2CCCC1 (configuration not stated) | 223% | -2 | 2 | -5% | -8% | 3%
CCC1=C(OC(=O)N(CC)CC)N2C(=O)OC(=NCCc3c[nH]c4ccccc34)[C@]2(C)[C@H]2C1=CC[C@H]1C(=O)NC(=O)[C@H]12 | u | -2 | -2 | 12µM* | -10% | 2%
COC(=O)c1nn(-c2nc(-c3ccc(OC)c(OC)c3)cc(C(F)(F)F)n2)cc1[N+](=O)[O-] | 17µM* | -7 | -15 | -17% | x | -1%
CC(=O)c1cccc(Nc2nc(-c3ccccc3)cs2)c1 | u | 33* | 107* | -11% | 6% | -1%
COc1cc(NC(=O)CCc2c(C)nn(-c3ccc(N4CCOCC4)nn3)c2C)cc(OC)c1OC | 6% | 2 | 2 | u | -6% | -1%
SMILES | Pf growth 96h | CHX counter | Shiga toxin inh | Pf growth 48h | NS1 function inh | SARS PLP yeast
N#Cc1ccc(C23CC4(C2)[C@H](CN(Cc2ccc(C(F)(F)F)cc2)[C@@H]4c2ccccc2)C3c2ccccc2)cc1 (some centres not stated) | u | -2 | -6 | u | 7% | 0%
COCCn1c(SCC(=O)Nc2cc(C)on2)nc2ccccc2c1=O | u | x | x | u | x | 1%
COc1ccccc1-c1nn2c(-c3ccccc3Cl)nnc2s1 | x | -2 | 22 | u | 13µM* | -4%
COCCn1c(SCC(=O)N2CCCCC2)nc2c(c1=O)SC(C)C2 (configuration not stated) | u | -1 | -2 | u | -4% | -3%
Cc1ccc(-c2nc3ccccc3s2)cc1NC(=O)c1cc(-n2cnnc2)ccc1Cl | i | 38* | 85* | 126% | 17% | 0%
CNC[C@@H](Cc1ccccc1)NC[C@@H](CC1CCCCC1)NCCCc1ccccc1 | u | -10 | -15 | u | -18% | -4%
CC(C)N(C(=O)CSc1nnc(NC(=O)c2ccco2)s1)C(C)C | -11% | -1 | -6 | -11% | x | -11%
COc1cc2cc(CCCOC(=O)c3ccc4c(c3)OCO4)oc(=O)c2cc1OC | u | x | x | 3% | x | 1%
O=S(=O)(Nc1nc2c(s1)CCCC2)c1ccc(Br)cc1 | 15% | 6 | 0 | 17% | -2% | u
CC(=O)c1cccc(NC(=O)c2ccc3c(Cl)c4c(nc3c2)CCCC4)c1 | -15% | 6 | 23 | 14% | -1% | 14%
CN1C[C@@H]2C[C@H]1CN2c1cc2c(cc1F)c(=O)c(C(=O)O)cn2C1CC1 | 0.85µM* | x | x | 5.4µM* | x | x
Cc1ccnc(Nc2nc(-c3ccc(O)cc3O)cs2)c1 | -60% | 25* | 22* | 66% | -30% | -14%
CCc1ccc(N(C(=O)c2csnn2)C(C(=O)NC(C)(C)CC)c2ccccn2)cc1 (configuration not stated) | 0% | 9 | -13 | -16% | x | 3%
CC1Nc2nc(NC(=O)C(C)(C)C)[nH]c(=O)c2N(C)C1C (configuration not stated) | 14% | -4 | -9 | -10% | 25% | -7%
Cc1cc(Nc2ccccc2)nn1C(=O)c1ccc([N+](=O)[O-])cc1 | 9.3µM* | -3 | -7 | 2% | 7% | 16%
Cc1c(N=Cc2nc3ccccc3n2C)c(=O)n(-c2ccccc2)n1C | 63% | 49* | 64* | -2% | -38% | 2%
COc1ccc(-c2coc3cc(OC4OC(CO)C(O)C(O)C4O)cc(O)c3c2=O)cc1 (configuration not stated) | 224% | x | x | 107% | x | 0%
CC(C)(C)OC(=O)N[C@@H](Cc1c[nH]c2ccccc12)C(=O)O | x | -5 | 25 | x | x | x
